Results published in the supplement of paper PMC11732987, “Enantioselective OTUD7B fragment discovery through chemoproteomics screening and high-throughput optimisation” (Communications Chemistry, 2025).

target: COPS5 (UniProt Q92905); test: log2 ratio of Biotin-Ahx-Ub-VS probe labelling (fragment/DMSO); higher = less target engagement (more negative = stronger competition), active = hit call of the paper (q ≤ 0.05, log2 ratio ≤ -1); details: compound concentration: 200 uM; treatment time: 3 h
Experimental: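 Competitive ABPP in HEK293T cell lysate. Lysates were treated with each chloroacetamide fragment at 200 µM for 3 h, then with Biotin-Ahx-Ub-VS (0.5 µM, 1 h), NeutrAvidin-enriched and analysed by diaPASEF LC-MS/MS. Protein LFQ was median-normalised; average log2 ratio is fragment/DMSO from an unpaired t-test (n=3 treated, n=44 DMSO). Hits: q ≤ 0.05, log2 ratio ≤ -1, unique peptides ≥ 2.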

COPS5, sequence (Q92905 whole entry, looked up, the tested form may be a part): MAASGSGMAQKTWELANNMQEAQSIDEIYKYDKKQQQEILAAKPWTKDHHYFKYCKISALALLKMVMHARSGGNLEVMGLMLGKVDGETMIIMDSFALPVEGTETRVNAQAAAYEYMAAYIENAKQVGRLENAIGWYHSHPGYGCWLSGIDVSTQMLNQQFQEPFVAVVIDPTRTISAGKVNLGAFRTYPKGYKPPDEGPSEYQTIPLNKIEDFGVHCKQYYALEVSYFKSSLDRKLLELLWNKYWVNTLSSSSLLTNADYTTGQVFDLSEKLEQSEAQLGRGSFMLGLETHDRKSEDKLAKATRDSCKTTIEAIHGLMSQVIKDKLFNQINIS

log2 ratio of Biotin-Ahx-Ub-VS probe labelling, inactive:
O=C(CCl)N1CCC(C(=O)N2CCCC2)CC1 -0.223
Cc1n[nH]c2c1CN(C(=O)CCl)CC2 0.184
Cc1cnc2[nH]cc(CCNC(=O)CCl)c2c1 0.199
CC(=O)Nc1ccc(NC(=O)CCl)cc1 -0.0874
Cc1c(NC(=O)CCl)c(=O)n(-c2ccccc2)n1C -0.0844
O=C(CCl)NCc1ccc2c(c1)OCO2 0.119
O=C(CCl)NCC(=O)N1CCCC1 -0.0202
